Laboratory results from PubChem BioAssay (NCATS).
Results filed as inconclusive are left out. Active and inactive are the calls of the source. The call rests on the fitted dose curve; in most records, active means well fitted inhibition curve with a large enough effect; inconclusive means small, poorly fitted or top-dose-only effect; inactive means flat fitted curve, though single readings scatter.

system: Zika virus NS2B-NS3 protease; experiment: Primary screen GU AMC qHTS for Zika virus inhibitors (AID 1347154); settings: Zika NS2B-NS3 unlinked protease, AMC fluorogenic substrate; series mostly up to 54.1 µM; activity change, negative = inhibition: at the top concentration; further: nearly all actives have a fitted effect of over 70% in size;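 on activity change, negative = inhibition: 0% = no-inhibitor control and -100% = no-enzyme control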
Method in brief: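 Unlinked Zika NS2B hydrophilic domain–NS3 protease complex at 25 nM in 10 mM Tris-HCl pH 8.0, 0.01% Tween 20, with an AMC peptide substrate. Fluorescence change (340/450 nm) over 15 min at room temperature, normalized to controls, fitted to 4-parameter Hill.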
Potency means the concentration at half of the fitted maximal effect.

SMILES	activity change, negative = inhibition	Potency
Oc1c(I)cc(Cl)c2cccnc12	-10.6% (inactive)	
CCCCc1nc(Cl)c(CO)n1Cc1ccc(-c2ccccc2-c2nn[nH]n2)cc1	-5.76% (inactive)	
O=C(Nc1ccc(Cl)c(Cl)c1)C1CC1	-6.83% (inactive)	
C=CCc1ccc(O)c(OC)c1	-3.71% (inactive)	
O=c1[nH]c(=O)n([C@H]2C[C@H](O)[C@@H](CO)O2)cc1C(F)(F)F	4.55% (inactive)	
CCCCCC=CCC=CCCCCCCCC(=O)OCC	-14% (inactive)	
CCCCOc1cc(C(=O)NCCN(CC)CC)c2ccccc2n1	-20.2% (inactive)	
C[C@]12C=CC(=O)C=C1CC[C@@H]1[C@@H]2[C@@H](O)C[C@@]2(C)[C@H]1CC[C@]2(O)C(=O)CO	2% (inactive)	
CN1CCCC(CC2c3ccccc3Sc3ccccc32)C1 (centres undefined)	-2.61% (inactive)	
Cc1c(C(C)C)c(=O)n(-c2ccccc2)n1C	-2.41% (inactive)	
C[C@@H]1C[C@H]2[C@@H]3CCC4=CC(=O)C=C[C@]4(C)[C@@]3(F)[C@@H](O)C[C@]2(C)[C@H]1C(=O)CO	-0.653% (inactive)	
Oc1ccc(Cl)c2cccnc12	-2.48% (inactive)	
CCCCCCc1ccc(O)cc1O	-11.8% (inactive)	
CC(=O)OCC(=O)NCCCOc1cccc(CN2CCCCC2)c1	-3.17% (inactive)	
C#C[C@]1(O)CC[C@H]2[C@@H]3CCC4=CC(=O)CC[C@@H]4[C@H]3CC[C@@]21C	2.43% (inactive)	
C/C=C/c1ccc(OC)cc1	-6.87% (inactive)	
CCN(CC)CCNC(=O)COc1ccc(Cl)cc1	-3.86% (inactive)	
O=C(CCCN1CCC(O)(c2ccc(Br)cc2)CC1)c1ccc(F)cc1	0.229% (inactive)	
CCC(C(=O)OCCN(CC)CC)c1ccccc1 (centres undefined)	-2.7% (inactive)	
CN(C)/N=N/c1nc[nH]c1C(N)=O	3.15% (inactive)	

SMILES	activity change, negative = inhibition	Potency
C[C@]12CC[C@@H]3c4ccc(O)cc4CC[C@H]3[C@@H]1C[C@@H](O)[C@@H]2O	-5.08% (inactive)	
CC(=O)Oc1ccc(C(=C2CCCCC2)c2ccc(OC(C)=O)cc2)cc1	-4.67% (inactive)	
CC(C)(CO)[C@@H](O)C(=O)NCCCO	-2.2% (inactive)	
CC(C)NC[C@@H](O)COc1cccc2ccccc12		inactive
C[C@@H](CN(C)C)CN1c2ccccc2Sc2ccccc21	-2.91% (inactive)	
Cc1cc(O)c(C(C)C)cc1Cl	-10.6% (inactive)	
Cc1ccnc(NS(=O)(=O)c2ccc(N)cc2)n1	-3.28% (inactive)	
C[C@]12C=CC(=O)C=C1[C@@H](F)C[C@@H]1[C@@H]2[C@@H](O)C[C@@]2(C)[C@H]1CC[C@]2(O)C(=O)CO	-3.02% (inactive)	
CCCCCCCCCCCCCCNCCO	7.79% (inactive)	
Cc1cc(N)c2cc(NC(=O)Nc3ccc4nc(C)cc(N)c4c3)ccc2n1		14.1 µM (active)
CNCC[C@@H](Oc1ccccc1C)c1ccccc1		inactive
CCCN1CCCC[C@H]1C(=O)Nc1c(C)cccc1C	-5.64% (inactive)	
CCCCCCCCCCCCCCCCCC(=O)OCC(O)CO (centres undefined)	-3.25% (inactive)	
CC(Cc1ccccc1)(NC(=O)CN)c1ccccc1 (centres undefined)		inactive
CC(=O)[C@H]1CC[C@H]2[C@@H]3C[C@H](C)C4=CC(=O)CC[C@]4(C)[C@H]3[C@@H](O)C[C@]12C	-4.23% (inactive)	
CN=C(NC#N)Nc1ccc(C2=NNC(=O)CC2C)cc1 (centres undefined)		inactive
CCCSS/C(CCO)=C(\C)N(C=O)Cc1cnc(C)nc1N	3.24% (inactive)	
OCc1ccccc1O	-2.78% (inactive)	
CC(C)(C(=O)c1cccnc1)c1cccnc1	-0.652% (inactive)	
